Bioassay records deposited in PubChem by National Center for Advancing Translational Sciences (NCATS).
An excerpt weighted towards active compounds, which were near 21% of everything screened.
RORgamma inh = ROR gamma (mouse) transcription inhibition. Drosophila S2 Gal4-RORgamma UAS-luciferase reporter, 20 h. Potency, µM (titrated, usually from 53.6 µM), most hits filed as inhibitors. 310,000 compounds, 5.4% hits. AID 2551; note: nearly all actives have a fitted effect of over 60% in size
Target sequence (P51450 whole entry, looked up, the tested form may be a part): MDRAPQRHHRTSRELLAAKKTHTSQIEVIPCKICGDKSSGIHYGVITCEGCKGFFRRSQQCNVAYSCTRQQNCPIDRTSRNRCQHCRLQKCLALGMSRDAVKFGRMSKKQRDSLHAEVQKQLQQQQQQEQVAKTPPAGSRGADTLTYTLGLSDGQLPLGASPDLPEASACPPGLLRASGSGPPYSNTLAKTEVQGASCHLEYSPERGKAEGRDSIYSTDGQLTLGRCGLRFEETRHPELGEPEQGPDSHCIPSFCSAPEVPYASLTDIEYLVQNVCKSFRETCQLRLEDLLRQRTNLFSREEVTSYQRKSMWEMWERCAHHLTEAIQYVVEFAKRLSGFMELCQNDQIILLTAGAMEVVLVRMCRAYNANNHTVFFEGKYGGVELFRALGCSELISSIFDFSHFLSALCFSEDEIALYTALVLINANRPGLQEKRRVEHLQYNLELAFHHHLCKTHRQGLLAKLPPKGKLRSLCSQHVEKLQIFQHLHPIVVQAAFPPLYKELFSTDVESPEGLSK
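Stably transfected Drosophila Schneider cells are the test system, with ROR gamma fused to Gal4 and luciferase under UAS control; luminescence is read after 20 hr of 700 uM copper sulfate induction at ambient temperature.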
TDP1 cell CPT = growth inhibition of DT40 Tdp1-/-;hTDP1 cells with camptothecin (screen for TDP1 inhibitors) | chicken DT40 Tdp1-/-;hTDP1 cells + 20 nM CPT, ATP luminescence, 48 h | Potency, µM (series often up to 46.2 µM), hits mostly inhibitors | 420,000 compounds, 12% hits | AID 686979; note: nearly all actives have a fitted effect of over 55% in size
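Chicken DT40 Tdp1-/- cells stably complemented with human TDP1 were seeded at 400 cells/well in medium containing 20 nM camptothecin, exposed to pin-transferred compounds, and grown at 37 °C for at least 48 hr. Viability was read as ATP luminescence.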
ELG1 DNA repair = inhibitors of ELG1-dependent DNA repair in HEK293T cells | HEK293T ELG1-luciferase reporter, luminescence, 16 h; DNA damage induced by 5-fluorouridine | Potency, µM (titrated, usually from 46.1 µM), most hits filed as inhibitors | 330,000 compounds, 2.3% hits | AID 504467; note: nearly all actives have a fitted effect of over 55% in size
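Step one: seed 2,000 cells per well. Step two: pin-transfer compound or DMSO alongside 5-fluorouridine. Step three: incubate 16 hr, 37 °C, 5% CO2. Step four: add ONE-Glo, wait 30 min, read luminescence.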
IL-1B inflam inh = inhibitors of inflammasome signaling (IL-1 beta secretion) | THP-1 LPS/ATP IL-1B secretion, AlphaLISA, 16 h; stronger effect = lower value | AID 743279 | 360,000 compounds, 4.7% hits | activity change, % at 57.5 µM; in the data active = activity change below about -50%; inconclusive = mostly about -30% to -49%
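THP-1 cells pretreated 1 hr with compounds (up to 57.5 uM final), then stimulated with LPS (250 ng/mL final) plus ATP (1.25 mM final); secreted IL-1B measured by AlphaLISA after 16 hr, decreased signal indicating inhibition.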
TDP1 cell noCPT = qHTS for Inhibitors of human tyrosyl-DNA phosphodiesterase 1 (TDP1): qHTS in cells in absence of CPT | DT40 Tdp1-/- hTDP1 cells, no CPT, ATP luminescence, 48 h | Potency, µM (doses to about 46.2 µM), usual class: inhibitors | 420,000 compounds, 15% hits; note: nearly all actives have a fitted effect of over 55% in size
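Growth of hTDP1-complemented DT40 Tdp1-knockout cells is measured by ATP luminescence after at least 48 hr compound exposure at 37 °C, with DMSO substituting for the 20 nM CPT used in the parallel screen.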
Gal4-VP16 FLuc = inhibits Gal4-VP16 luciferase reporter, ROR gamma counter-screen; Drosophila S2 Gal4-VP16 UAS-luciferase, luminescence, 20 h; Potency, µM (titrated, usually from 53.6 µM), hits mostly inhibitors; 310,000 compounds, 3.5% hits; AID 2546;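 note: Gal4-VP16 expression switched on by copper sulfate through the metallothionein promoter; nearly all actives have a fitted effect of over 50% in size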
Large screens that a line does not name were inactive. Unless noted, calls come from the whole dose curve; as a rule, active = well fitted curve in the direction sought with a large enough effect; inconclusive = small, poorly fitted or top-dose-only effect, or another doubt; inactive = no such curve, though single readings can be large; an effect the other way counts as inactive or inconclusive.

CC(=O)N1CCCc2ccc(NS(=O)(=O)c3cccc(Cl)c3)cc21	none (no result: RORgamma inh, ELG1 DNA repair, IL-1B inflam inh, Gal4-VP16 FLuc)
CCCCCC(O)/C=C/C=O (stereo unspecified)	none (no result: ELG1 DNA repair, IL-1B inflam inh)
O=C(N/N=C/C(Cl)=C/c1ccccc1)c1ccc2c(c1)OCO2	TDP1 cell CPT inconclusive, TDP1 cell noCPT 21µM (no result: RORgamma inh, Gal4-VP16 FLuc)
CCCCCN(C(=O)CCC(=O)OC(C)C(=O)c1ccc(CC)cc1)c1c(N)n(CCCC)c(=O)[nH]c1=O (stereo unspecified)	TDP1 cell CPT inconclusive (no result: RORgamma inh, ELG1 DNA repair, Gal4-VP16 FLuc)
Cc1ccc(NC(=O)CCN2CCN(C)CC2)cc1	RORgamma inh inconclusive
COC(=O)c1cccc(NC(=O)c2nn(C)c(=O)c3ccccc23)c1	TDP1 cell CPT 23µM, TDP1 cell noCPT 8.2µM
O=C(c1cccn2c(=O)c3ccccc3nc12)N1CCN(Cc2ccc3c(c2)OCO3)CC1	ELG1 DNA repair inconclusive, TDP1 cell noCPT inconclusive
CCN1CCc2c(sc(NC(=O)c3ccc(S(=O)(=O)N(CC)c4ccccc4)cc3)c2C(N)=O)C1	TDP1 cell CPT inconclusive, IL-1B inflam inh -95.8, TDP1 cell noCPT 14.6µM, Gal4-VP16 FLuc inconclusive
CCOC(=O)c1c(NC(=O)Cc2coc3cc(C)cc(C)c23)sc2c1CCC2	none (no result: RORgamma inh, ELG1 DNA repair, IL-1B inflam inh, Gal4-VP16 FLuc)
O=C1CC(C(=O)Nc2ccccc2)S/C(=N\N=C\c2ccco2)N1 (stereo unspecified)	none
Cc1cc(N/N=C/c2cccc([N+](=O)[O-])c2)nc(-n2nc(C)cc2C)n1	RORgamma inh 0.11µM, TDP1 cell CPT 4.1µM, TDP1 cell noCPT 3.7µM, Gal4-VP16 FLuc 1µM
CCNc1nc(NCC)nc(SCCOc2ccc(C)cc2)n1	RORgamma inh inconclusive, TDP1 cell CPT 21µM, TDP1 cell noCPT 18µM, Gal4-VP16 FLuc inconclusive
CCCCN(CCCNC(=O)c1ccc2c(c1)NC(=O)CN2C)c1ccccc1	TDP1 cell CPT inconclusive, IL-1B inflam inh -103, TDP1 cell noCPT inconclusive (no result: RORgamma inh, ELG1 DNA repair, Gal4-VP16 FLuc)
Cc1c(C(=O)NCc2ccc3c(c2)OCO3)sc2nc(-c3ccc(F)cc3)cn12	TDP1 cell CPT inconclusive, ELG1 DNA repair inconclusive, TDP1 cell noCPT 16µM
Cc1cc(C(=O)CCl)c(C)n1-c1cccc(S(=O)(=O)N2CCOCC2)c1	RORgamma inh 10µM, TDP1 cell CPT 1.3µM, IL-1B inflam inh -102.3, TDP1 cell noCPT 2.31µM
CCOC(=O)C1=C(C)NC(=S)NC1c1ccc(C)s1 (stereo unspecified)	RORgamma inh 8.91µM, Gal4-VP16 FLuc inconclusive
COc1ccc(CC(=O)N(Cc2ccccc2)c2ccccc2)cc1S(=O)(=O)N1CCOCC1	TDP1 cell CPT 16µM, ELG1 DNA repair 16µM, TDP1 cell noCPT 15µM
CCc1nn(C(CC)C(=O)NCc2cccc(OC)c2OC)c(=O)c2cc3occc3n12 (stereo unspecified)	RORgamma inh inconclusive, TDP1 cell CPT 20.6µM, ELG1 DNA repair inconclusive, TDP1 cell noCPT 18.4µM
CCN(CC(=O)Nc1ccccc1OC)C(=O)c1ccc2[nH]c3c(c2c1)CC(C)CC3 (stereo unspecified)	TDP1 cell CPT 18µM, ELG1 DNA repair inconclusive, TDP1 cell noCPT inconclusive (no result: RORgamma inh, Gal4-VP16 FLuc)
COc1ccc(C(=O)NCc2nnc(SCC(=O)NC3CCCC3)o2)cc1	ELG1 DNA repair inconclusive
O=[N+]([O-])c1cc(-c2csc(NC(CO)c3nc4ccccc4n3CCOCCO)n2)ccc1Cl (stereo unspecified)	TDP1 cell CPT inconclusive, TDP1 cell noCPT 18µM (no result: RORgamma inh, ELG1 DNA repair, Gal4-VP16 FLuc)
O=C(NCCc1ccccc1)c1ccc(Cl)c(S(=O)(=O)N2CCOCC2)c1	TDP1 cell CPT inconclusive (no result: RORgamma inh, Gal4-VP16 FLuc)
COc1ccccc1NCC(=O)NC(=O)NC1CCCCC1	TDP1 cell CPT inconclusive, TDP1 cell noCPT inconclusive (no result: RORgamma inh, Gal4-VP16 FLuc)
O=C(Cn1cnc([N+](=O)[O-])n1)N/N=C/c1ccc(O)cc1O	TDP1 cell CPT inconclusive, ELG1 DNA repair inconclusive, TDP1 cell noCPT 12µM
c1ccc2nc(N3CCN(Cc4ccc5c(c4)OCO5)CC3)cnc2c1	RORgamma inh inconclusive, TDP1 cell noCPT inconclusive
COCCNC(=O)c1ccccc1NC(=O)Nc1ccccc1	IL-1B inflam inh -50
Cc1ccc(C)c(NC(=S)NNC(=O)c2csc3c2CCCC3)c1	RORgamma inh inconclusive
Cc1cc(O)c(-c2n[nH]c3c2C(c2cccc(O)c2)N(Cc2cccnc2)C3=O)cc1Cl (stereo unspecified)	RORgamma inh inconclusive, TDP1 cell CPT inconclusive, ELG1 DNA repair inconclusive
CCOC(=O)C1CCN(C(=O)c2cc(-c3ccncc3)nc3ccccc23)CC1	TDP1 cell CPT inconclusive, ELG1 DNA repair inconclusive, TDP1 cell noCPT 21µM (no result: RORgamma inh, Gal4-VP16 FLuc)
Nc1ncnc2c1ncn2[C@@H]1O[C@H](C(=O)NS(=O)(=O)c2cccs2)[C@@H](O)[C@H]1O	none (no result: RORgamma inh, ELG1 DNA repair, Gal4-VP16 FLuc)
COc1ccc(C(=O)OCC(=O)Nc2sccc2C(N)=O)cc1OC	TDP1 cell CPT inconclusive, ELG1 DNA repair inconclusive, TDP1 cell noCPT inconclusive
CCOC(=O)N1CCN(C(=O)c2cc(-c3ccc(OCC)cc3)nc3ccccc23)CC1	TDP1 cell CPT 4.6µM, ELG1 DNA repair inconclusive, TDP1 cell noCPT 3.7µM, Gal4-VP16 FLuc inconclusive
CC(C)N1C(=O)C2C(c3ccccc3O)NC(C)(C(=O)O)C2C1=O (stereo unspecified)	none
COc1ccc(N2C(=S)N=C(Nc3ccccc3)C23CCCCC3)cc1	RORgamma inh inconclusive, TDP1 cell CPT inconclusive
